Anthrax LF prot = Bacillus anthracis LF protease inhibitors, primary screen, biochemical, multiplex microsphere, MLPCN library; Lethal factor (Bacillus anthracis), P15917; multiplex microsphere protease cleavage assay; inhibition, % at 10 µM; 360,000 compounds, 0.12% hits; AID 588501, 2011; further: plate controls were buffer without enzyme for full effect and enzyme alone for no effect
Target sequence (P15917 whole entry, looked up): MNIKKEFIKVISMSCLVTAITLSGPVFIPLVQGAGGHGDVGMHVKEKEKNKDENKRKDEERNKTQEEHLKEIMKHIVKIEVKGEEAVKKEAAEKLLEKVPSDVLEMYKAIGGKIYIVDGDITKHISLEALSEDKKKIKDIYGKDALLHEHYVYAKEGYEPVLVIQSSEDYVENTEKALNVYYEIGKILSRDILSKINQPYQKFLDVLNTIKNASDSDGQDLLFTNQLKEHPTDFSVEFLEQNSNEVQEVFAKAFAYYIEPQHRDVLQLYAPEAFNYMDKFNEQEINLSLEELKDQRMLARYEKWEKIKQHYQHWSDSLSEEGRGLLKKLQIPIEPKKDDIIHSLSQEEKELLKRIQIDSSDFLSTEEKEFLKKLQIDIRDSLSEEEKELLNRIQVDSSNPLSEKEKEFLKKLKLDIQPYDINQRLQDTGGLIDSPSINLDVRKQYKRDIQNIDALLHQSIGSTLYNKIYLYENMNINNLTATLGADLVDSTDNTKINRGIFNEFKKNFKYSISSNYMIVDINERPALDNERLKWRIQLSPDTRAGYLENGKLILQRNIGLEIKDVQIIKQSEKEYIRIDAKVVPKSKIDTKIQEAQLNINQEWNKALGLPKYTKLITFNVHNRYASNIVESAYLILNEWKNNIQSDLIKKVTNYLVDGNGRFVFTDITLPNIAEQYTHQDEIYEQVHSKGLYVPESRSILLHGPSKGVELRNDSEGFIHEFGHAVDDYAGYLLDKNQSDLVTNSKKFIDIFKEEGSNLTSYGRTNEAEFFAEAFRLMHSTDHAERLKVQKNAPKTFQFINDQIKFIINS
BoNT F protease = BoNT/F light chain protease inhibitors, primary screen, biochemical, flow cytometry, MLPCN library; inhibition, % at 10 µM; Botulinum neurotoxin type F light chain protease (Clostridium botulinum); Multiplex microsphere protease cleavage assay; 360,000 compounds, 0.22% hits; in the data active means inhibition above about 35%, passing the limit was not always enough; inconclusive means no clear call, values can overlap the other calls; further: plate controls were buffer without enzyme for full effect and enzyme alone for no effect
Bead autofluor = counter-screen for toxin protease inhibitors: compound fluorescence; compound autofluorescence counterscreen, microsphere flow cytometry; hits give high values; fluorescence intensity (test concentration not listed); 360,000 compounds, 3.1% hits; AID 624483; in the data active means fluorescence intensity above about 16000; inconclusive means no clear call, values can overlap the other calls
BoNT-A LC inh2 = BoNT/A light chain protease inhibitors, primary screen, biochemical, flow cytometry, MLPCN library. Botulinum neurotoxin type A light chain protease (Clostridium botulinum A str. ATCC 3502). multiplex microsphere protease substrate cleavage. inhibition, % at 10 µM. 360,000 compounds, 0.17% hits. AID 588499, 2011; further: plate controls were buffer without enzyme for full effect and enzyme alone for no effect
Starred values were filed as active, the others as inactive; ? = inconclusive; ! = repeats disagree. Hits are enriched below; roughly 3.5% of the tested compounds scored in any of these assays. Unless noted, no stated cut-off is given here; in the data, active means inhibition above about 30%; inconclusive means no clear call, values can overlap the other calls; inactive means below that.

SMILES | Anthrax LF prot | BoNT F protease | Bead autofluor | BoNT-A LC inh2
COc1cccc(NC(=O)C(C#N)Cc2ccncc2)c1 (stereo not drawn) | 1 | 10 | 19544* | 6
CC(C)(C)NC(=O)CN(C(=O)CCN1CCCc2ccccc21)C(C)(C)C | 6 | -6 | 20626* | 13
COC(=O)Cc1[nH]nc2c1C(c1ccc(O)c(OC)c1)C(C#N)=C(N)O2 (stereo not drawn) | 3 | -1 | 4434 | 0
CCNC(=O)n1cc(-n2cncn2)c(-c2ccccc2)n1 | -1 | -4 | 2099 | 0
Cn1c(SCc2nc(-c3ccccc3)no2)nnc1-c1ccco1 | 6 | ? | 4228 | 1
O=S(=O)(c1cc(Cl)ccc1Cl)N1CCNCC1 | -2 | -11 | 20984* | -5
Cc1ccc(C(=O)O)cc1S(=O)(=O)N1CCOCC1 | -1 | -3 | 16552* | -2
Cn1cc(C(=O)NCCN2CCN(c3cccc(Cl)c3)CC2)c2c3ccccc3n(C)c2c1=O | -3 | -2 | 23347* | -1
COc1ccc(-c2nnc(-c3ccc(OCC(C)C)cc3)o2)cc1 | 5 | -7 | 4205 | 2
CCc1nnc(NC(=O)c2ccc(NC(=O)C(C)C)cc2)s1 | -6 | 3 | 4198 | 0
O=C(Nc1ccccc1)N(CCCN1CCOCC1)Cc1ccccc1F | 3 | -2 | 2929 | 0
COc1ccccc1NC(=O)c1ccc(C(=O)Nc2ccccc2OC)nc1 | 7 | -16 | 3772 | 2
COn1c(=S)[nH]c2ccccc2c1=O | -2 | 1 | 22258* | ?
COc1ccc(CC(=O)N2CCN(C)CC2)cc1 | -2 | -2 | 16186* | 0
COc1ccccc1Cc1noc(C(C)(C)NC(=O)c2ccccc2)n1 | -2 | -5 | 17677* | -4
Cn1c(=O)cc(OCCCC(=O)NCCN2CCN(c3ccccc3F)CC2)c2ccccc21 | -3 | -13 | 5817 | 0
COc1ccc(CCNC(=O)CSc2ccccn2)cc1 | -1 | -2 | 3982 | 0
CCOc1ccccc1C1C(C#N)=C(N)Oc2cc(N)ccc21 (stereo not drawn) | -7 | 0 | 21823* | 3
COc1ccccc1NC(=S)NCc1ccc2c(c1)cc(C)n2C | -75 | -120 | 2036 | 33*
CCN(CC)CCN1C(=O)C(=O)/C(=C(/O)c2c(C)[nH]c(C(=O)OC)c2C)C1c1ccc(OC)cc1 (stereo not drawn) | -5 | -20 | 12135 | -6
O=C(Nc1ccc(Oc2ccccc2)cc1)c1csc(COCCO)n1 | 5 | -1 | 4067 | 0
Cc1ccc(C(=O)N2CCN(c3cnn(C)c(=O)c3Cl)CC2)cc1 | 2 | -1 | 2438 | 0
O=C(CCc1ccccc1)Nc1ccc2c(c1)C(=O)OC2 | 3 | 27 | 4164 | 1
CC1(C)CC(=O)C(C=NCCN2CCN(CCc3ccccc3)CC2)=C(O)C1 | 0 | -3 | 20820* | -3
CC(C)(C)C(=O)Nc1ccc(C(=O)Nc2cccnc2)cc1 | -3 | 0 | 23774* | -2
SMILES | Anthrax LF prot | BoNT F protease | Bead autofluor | BoNT-A LC inh2
COCCn1c(SCC(N)=O)nnc1-c1c[nH]c2ccccc12 | -8 | -8 | 4592 | -1
COc1ccc(Cc2c(-c3ccccc3)nc3ccc(Br)cn23)c(C)c1 | 21 | -1 | 5928 | 40*
Cc1ccc(N2CC(C(=O)Nc3ccccc3C(=O)NC3CCCCC3)CC2=O)cc1C (stereo not drawn) | 0 | -4 | 22887* | ?
Cc1c(C(=O)Nc2nnc(C(F)(F)F)s2)oc2ccccc12 | 1 | -2 | 23455* | -4
O=C1c2cc(Cl)ccc2-c2c(O)cc(Cl)cc21 | 8 | -2 | 4258 | 2
CCn1cc(C(=O)NCc2ccco2)c(=O)c2cc(S(=O)(=O)N3CCC(C)CC3)ccc21 | -11 | 0 | 20447* | 2
COc1ccccc1-c1ccc(=O)n(CC(=O)NC(C)(C)C)n1 | -1 | -6 | 16772* | ?
CCN(CC)S(=O)(=O)c1cccc(-c2nnc(SC(C)C(=O)NCCC3=CCCCC3)o2)c1 (stereo not drawn) | 0 | 2 | 22080* | 2
CCNC(=O)C1CCCN(c2nc(C)cc(C)n2)C1 (stereo not drawn) | -1 | -2 | 4365 | 0
O=C1CC(c2ccc(S(=O)(=O)NCCOc3ccccc3)cc2)CN1 (stereo not drawn) | -2 | 2 | 21883* | 3
Cc1ccc(C)c(NC(=S)NNC(=O)c2csc3c2CCCC3)c1 | 0 | 1 | 16276* | 0
Cc1ccc(S(=O)(=O)Nc2ccccc2-c2nc3ccccc3[nH]c2=O)cc1 | -2 | -15 | 3997 | 0
CCOC(=O)c1ccc(N=C(c2ccccc2)c2c(O)n(C)c(=O)n(C)c2=O)cc1 | 31* | ? | 3761 | -3
COC(=O)C1C2OC(C(Br)C2Br)C1C(=O)OC (stereo not drawn) | -6 | -1 | 3931 | 0
Cc1cc(Br)c2c(c1)/C(=C/C(=O)c1cccs1)C(=O)N2 | -2 | -1 | 5134 | -1
COC(=O)NNC(=O)/C=C/c1ccccc1 | 1 | -4 | 2368 | 0
CS(=O)(=O)NCc1ccc(C(=O)O)cc1 | -4 | 0 | 4395 | -1
COc1cc(CN2CCc3c([nH]c4ccccc34)C2)cc(OC)c1 | 2 | -91 | 18016* | 11
Cc1ccc(S(=O)(=O)NC(=O)N(CCC#N)Cc2ccccc2)cc1 | 4 | 4 | 3951 | -3
CN(Cc1cc2ccccc2[nH]c1=O)S(=O)(=O)c1ccccc1 | -2 | -15 | 2964 | 0
COc1cccc(NC(C)C(=O)N2CC(C)OC(C)C2)c1 (stereo not drawn) | -2 | 3 | 23137* | ?
CCCCn1c(O)c(C(CC)=Nc2ccc(OCC)cc2)c(=O)[nH]c1=O | 1 | -4 | 16712* | -1
O=C(N/N=C/c1c[nH]c2ccccc12)c1ccccc1Cl | 9 | ? | 3795 | 3
CCc1cccc(C)c1NC(=S)NCc1ccc2c(c1)cc(C)n2C | -101 | -141 | 1803 | 57*
COc1ccc(/C(C)=C2\SC(=S)N(CCC(=O)O)C2=O)cc1 | 0 | 0 | 20765* | 0
CCOC(=O)c1oc2ccccc2c1CSc1nnnn1-c1ccc(OC)cc1 | 0 | 3 | 21747* | ?
